16 targets from the supplement of paper PMC10849652 can be followed below.

Compound in this experiment: c1cn2cc(-c3ccc4cn[nH]c4c3)nc(Nc3ccc(N4CCOCC4)cc3)c2n1 [entospletinib]
Nature of the experiment: log2 fold change, soluble protein after heating vs DMSO (PISA); higher = thermal stabilisation; K562 cells, 10 uM, 30 min; active = over 0.2 and 3.5 SD of the protein, either way, in both replicates (recomputed). Summed up: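 Aliquots of K562 cells (2×10^6 cells/mL) treated with 10 μM compound for 30 min were heated for 3 min over 48°C-58°C. After pooling and extraction in PBS with 0.5% NP-40 at 4°C, soluble protein from a 21,000xg, 90 min spin was quantified by TMTpro 16plex LC-MS/MS with channel sums equalised. Thermal stability is expressed against control samples, from duplicates, as a log2 fold change.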

The full data set covers some 7,900 targets. This sample favours those with a hit. About 0.6% of all pairs of compound and target were hits. Unmarked numbers belong to inactive results.

Sequence of UniProt Q9P2B2 (Q9P2B2 whole entry, looked up): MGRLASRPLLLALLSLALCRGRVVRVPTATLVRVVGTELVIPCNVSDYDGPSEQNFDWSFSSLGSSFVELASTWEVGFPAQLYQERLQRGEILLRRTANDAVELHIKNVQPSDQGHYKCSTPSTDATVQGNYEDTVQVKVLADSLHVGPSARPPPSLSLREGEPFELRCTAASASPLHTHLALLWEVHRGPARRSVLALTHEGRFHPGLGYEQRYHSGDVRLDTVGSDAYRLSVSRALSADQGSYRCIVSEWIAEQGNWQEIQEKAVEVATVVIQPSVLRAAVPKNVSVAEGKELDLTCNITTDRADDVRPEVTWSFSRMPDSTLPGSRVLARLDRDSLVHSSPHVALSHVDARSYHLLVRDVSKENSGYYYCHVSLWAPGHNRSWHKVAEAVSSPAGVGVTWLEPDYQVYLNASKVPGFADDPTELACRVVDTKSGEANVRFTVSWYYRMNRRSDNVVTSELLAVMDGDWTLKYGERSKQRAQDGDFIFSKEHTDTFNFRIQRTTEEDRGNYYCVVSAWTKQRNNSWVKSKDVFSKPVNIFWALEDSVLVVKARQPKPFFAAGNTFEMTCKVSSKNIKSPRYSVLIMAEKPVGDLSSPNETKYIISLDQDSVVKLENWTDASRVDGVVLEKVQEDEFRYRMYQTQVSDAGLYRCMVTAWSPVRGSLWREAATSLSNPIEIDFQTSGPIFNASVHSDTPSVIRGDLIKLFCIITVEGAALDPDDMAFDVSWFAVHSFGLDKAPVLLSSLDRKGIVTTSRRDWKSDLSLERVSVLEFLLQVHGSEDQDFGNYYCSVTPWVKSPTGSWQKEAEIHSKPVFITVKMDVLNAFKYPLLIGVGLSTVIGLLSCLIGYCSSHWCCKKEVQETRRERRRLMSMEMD
Sequence of UniProt Q93096 (Q93096 whole entry, looked up): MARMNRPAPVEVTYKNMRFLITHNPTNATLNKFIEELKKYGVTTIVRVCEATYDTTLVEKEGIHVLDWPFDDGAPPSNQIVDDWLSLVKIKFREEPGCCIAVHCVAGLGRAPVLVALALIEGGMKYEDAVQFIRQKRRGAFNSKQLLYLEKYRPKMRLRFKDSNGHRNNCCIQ
Sequence of UniProt Q86T03 (Q86T03 whole entry, looked up): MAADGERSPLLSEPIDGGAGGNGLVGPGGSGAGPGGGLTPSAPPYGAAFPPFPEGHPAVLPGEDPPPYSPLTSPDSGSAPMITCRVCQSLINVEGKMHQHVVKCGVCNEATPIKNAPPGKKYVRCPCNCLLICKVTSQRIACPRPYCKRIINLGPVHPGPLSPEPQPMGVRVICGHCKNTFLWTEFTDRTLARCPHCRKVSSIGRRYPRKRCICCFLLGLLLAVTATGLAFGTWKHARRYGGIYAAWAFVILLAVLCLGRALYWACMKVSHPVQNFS
Sequence of UniProt Q9NR22 (Q9NR22 whole entry, looked up): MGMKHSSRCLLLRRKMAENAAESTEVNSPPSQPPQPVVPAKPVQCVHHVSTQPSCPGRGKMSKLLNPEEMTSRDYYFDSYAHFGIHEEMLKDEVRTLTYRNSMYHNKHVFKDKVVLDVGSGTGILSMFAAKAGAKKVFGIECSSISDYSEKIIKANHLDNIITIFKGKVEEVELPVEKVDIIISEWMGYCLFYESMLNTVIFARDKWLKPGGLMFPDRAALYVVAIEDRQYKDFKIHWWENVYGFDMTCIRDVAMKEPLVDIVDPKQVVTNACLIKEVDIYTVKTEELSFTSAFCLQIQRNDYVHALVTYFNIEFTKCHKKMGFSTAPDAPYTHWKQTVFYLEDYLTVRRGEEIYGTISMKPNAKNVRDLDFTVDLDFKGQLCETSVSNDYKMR
Sequence of UniProt Q8IZL8 (Q8IZL8 whole entry, looked up): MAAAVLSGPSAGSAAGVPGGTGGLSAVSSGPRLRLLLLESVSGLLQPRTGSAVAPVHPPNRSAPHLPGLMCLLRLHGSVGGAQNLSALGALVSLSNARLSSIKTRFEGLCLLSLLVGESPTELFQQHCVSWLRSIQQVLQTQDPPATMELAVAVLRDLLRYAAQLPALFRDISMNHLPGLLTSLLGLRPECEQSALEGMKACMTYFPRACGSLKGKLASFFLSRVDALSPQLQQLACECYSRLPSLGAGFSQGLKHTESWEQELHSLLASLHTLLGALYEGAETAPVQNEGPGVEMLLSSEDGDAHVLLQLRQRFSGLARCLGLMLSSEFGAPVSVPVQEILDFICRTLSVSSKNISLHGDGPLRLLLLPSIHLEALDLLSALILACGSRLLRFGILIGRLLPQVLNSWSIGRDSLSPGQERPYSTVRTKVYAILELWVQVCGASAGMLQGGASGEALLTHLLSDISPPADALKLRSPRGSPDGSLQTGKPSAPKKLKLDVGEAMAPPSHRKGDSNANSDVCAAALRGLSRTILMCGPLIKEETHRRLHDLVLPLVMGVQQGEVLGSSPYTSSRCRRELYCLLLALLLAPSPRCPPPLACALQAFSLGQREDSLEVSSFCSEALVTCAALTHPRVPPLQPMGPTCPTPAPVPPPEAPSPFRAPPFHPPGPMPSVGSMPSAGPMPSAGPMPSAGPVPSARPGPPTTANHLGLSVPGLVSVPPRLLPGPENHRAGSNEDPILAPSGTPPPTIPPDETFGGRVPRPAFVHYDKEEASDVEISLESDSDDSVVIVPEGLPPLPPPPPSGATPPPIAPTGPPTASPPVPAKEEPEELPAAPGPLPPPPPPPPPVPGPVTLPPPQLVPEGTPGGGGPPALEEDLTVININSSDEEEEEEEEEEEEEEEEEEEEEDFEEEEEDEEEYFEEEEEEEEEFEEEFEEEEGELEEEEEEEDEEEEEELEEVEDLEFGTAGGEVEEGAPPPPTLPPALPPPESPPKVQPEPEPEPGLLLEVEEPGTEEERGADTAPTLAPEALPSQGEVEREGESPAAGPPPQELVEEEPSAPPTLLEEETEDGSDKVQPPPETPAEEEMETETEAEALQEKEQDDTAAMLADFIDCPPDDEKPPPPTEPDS
Sequence of UniProt P62333 (P62333 whole entry, looked up): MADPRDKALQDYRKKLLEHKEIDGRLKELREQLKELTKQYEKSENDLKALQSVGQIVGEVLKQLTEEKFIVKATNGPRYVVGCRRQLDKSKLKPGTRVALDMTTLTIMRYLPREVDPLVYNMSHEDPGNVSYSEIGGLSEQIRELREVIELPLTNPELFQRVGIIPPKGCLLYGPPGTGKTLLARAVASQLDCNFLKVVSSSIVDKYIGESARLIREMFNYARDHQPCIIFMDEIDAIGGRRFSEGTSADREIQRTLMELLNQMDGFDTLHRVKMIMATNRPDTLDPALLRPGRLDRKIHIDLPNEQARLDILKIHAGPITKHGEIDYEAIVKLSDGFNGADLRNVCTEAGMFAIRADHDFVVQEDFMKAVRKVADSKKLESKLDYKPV
Sequence of UniProt Q16537 (Q16537 whole entry, looked up): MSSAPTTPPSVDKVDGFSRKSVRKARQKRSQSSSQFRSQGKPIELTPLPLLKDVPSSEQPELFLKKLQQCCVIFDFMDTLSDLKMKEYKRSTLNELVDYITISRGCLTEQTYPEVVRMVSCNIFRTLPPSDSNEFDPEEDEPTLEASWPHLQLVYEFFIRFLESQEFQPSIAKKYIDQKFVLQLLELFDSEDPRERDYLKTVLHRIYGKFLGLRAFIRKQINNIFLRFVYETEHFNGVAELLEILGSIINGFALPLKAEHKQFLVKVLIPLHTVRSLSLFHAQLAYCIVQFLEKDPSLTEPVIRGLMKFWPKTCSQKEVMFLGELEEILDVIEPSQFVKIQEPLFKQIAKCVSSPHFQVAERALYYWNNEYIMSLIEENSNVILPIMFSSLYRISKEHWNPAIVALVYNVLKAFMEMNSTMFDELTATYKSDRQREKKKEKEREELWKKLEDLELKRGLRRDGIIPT
Sequence of UniProt Q05209 (Q05209 whole entry, looked up): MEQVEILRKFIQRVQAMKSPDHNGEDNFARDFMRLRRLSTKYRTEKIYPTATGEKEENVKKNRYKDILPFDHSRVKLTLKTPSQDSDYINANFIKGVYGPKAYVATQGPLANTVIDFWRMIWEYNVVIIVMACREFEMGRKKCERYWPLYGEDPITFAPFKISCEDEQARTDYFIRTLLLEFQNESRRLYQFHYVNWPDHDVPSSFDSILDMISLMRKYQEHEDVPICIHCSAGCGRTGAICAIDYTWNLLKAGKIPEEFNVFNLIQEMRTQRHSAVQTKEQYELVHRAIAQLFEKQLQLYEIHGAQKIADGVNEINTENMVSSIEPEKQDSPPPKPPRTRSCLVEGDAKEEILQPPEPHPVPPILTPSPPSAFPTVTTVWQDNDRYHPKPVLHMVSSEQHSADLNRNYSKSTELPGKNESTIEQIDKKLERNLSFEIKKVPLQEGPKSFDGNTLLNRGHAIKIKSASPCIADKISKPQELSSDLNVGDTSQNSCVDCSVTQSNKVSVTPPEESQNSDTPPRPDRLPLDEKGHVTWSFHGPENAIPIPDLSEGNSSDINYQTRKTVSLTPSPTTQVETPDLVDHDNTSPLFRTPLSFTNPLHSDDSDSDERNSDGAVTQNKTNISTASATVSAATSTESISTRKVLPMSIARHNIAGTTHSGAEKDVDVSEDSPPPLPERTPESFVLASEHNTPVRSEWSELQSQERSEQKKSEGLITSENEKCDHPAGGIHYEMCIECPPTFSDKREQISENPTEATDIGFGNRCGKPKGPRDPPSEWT
Sequence of UniProt O00625 (O00625 whole entry, looked up): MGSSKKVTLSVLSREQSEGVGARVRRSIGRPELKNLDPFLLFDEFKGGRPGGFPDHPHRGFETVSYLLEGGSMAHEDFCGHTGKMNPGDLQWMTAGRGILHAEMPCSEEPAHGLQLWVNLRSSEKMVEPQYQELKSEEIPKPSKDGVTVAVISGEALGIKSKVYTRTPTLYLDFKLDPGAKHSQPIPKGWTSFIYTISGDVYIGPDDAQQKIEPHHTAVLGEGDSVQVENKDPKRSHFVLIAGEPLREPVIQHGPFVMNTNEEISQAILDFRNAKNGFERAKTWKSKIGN
Sequence of UniProt Q8WUK0 (Q8WUK0 whole entry, looked up): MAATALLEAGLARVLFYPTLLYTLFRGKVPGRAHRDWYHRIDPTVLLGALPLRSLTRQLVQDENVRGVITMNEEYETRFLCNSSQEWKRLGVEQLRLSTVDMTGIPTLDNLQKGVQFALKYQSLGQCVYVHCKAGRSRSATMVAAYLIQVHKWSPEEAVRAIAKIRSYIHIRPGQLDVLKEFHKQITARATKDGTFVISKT

As for PELP1 (UniProt Q8IZL8), the log2 fold change is -0.041.
The same measure for PIP4P1 isoform 2 (UniProt Q86T03): 0.028; for POLR2B (UniProt P30876): 0.193.
The same measure for POLD3 (UniProt Q15054): -0.054.
The same measure for PTPMT1 (UniProt Q8WUK0): -0.018; for PTTG1 (UniProt O95997): -0.027; for PTP4A1 (UniProt Q93096): 0.
PIR (UniProt O00625): the log2 fold change is 0.028.
For the target PRPF4B (UniProt Q13523), the log2 fold change was 0.09.
PECAM1 (UniProt P16284): the log2 fold change is -0.071.
For PPP2R5E (UniProt Q16537), the log2 fold change is -0.078.
With PRMT8 (UniProt Q9NR22) the figure was 0; with PTPN12 (UniProt Q05209), -0.041; with PTGFRN (UniProt Q9P2B2), -0.007.
With PTPA (UniProt A6PVN8), the log2 fold change is -0.004.
As to PSMC6 (UniProt P62333), the log2 fold change is 0.01.
